Experimental data published in the supplement of paper PMC10849652.
Of roughly 7,900 targets only a part is listed; those with a hit were picked by preference. About 0.6% of all pairs of compound and target were hits.

Each target was assayed with c1cn2cc(-c3ccc4cn[nH]c4c3)nc(Nc3ccc(N4CCOCC4)cc3)c2n1 [entospletinib] (assay: log2 fold change, soluble protein after heating vs DMSO (PISA); higher = thermal stabilisation; K562 cells, 10 uM, 30 min; active = over 0.2 and 3.5 SD of the protein, either way, in both replicates (recomputed)).
In short: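 K562 cells at 2×10^6 cells/mL were exposed to 10 μM compound for 30 min, then aliquots were heated for 3 min across 48°C-58°C, pooled, and extracted in PBS containing 0.5% NP-40 at 4°C. The supernatant after 21,000xg for 90 min was taken as soluble protein and measured by TMTpro 16plex LC-MS/MS with channel sums equalised. Thermal stability is reported relative to control samples, with values from duplicates. Fold changes are given on a log2 scale.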

Chain of UniProt P78382 (P78382 whole entry, looked up): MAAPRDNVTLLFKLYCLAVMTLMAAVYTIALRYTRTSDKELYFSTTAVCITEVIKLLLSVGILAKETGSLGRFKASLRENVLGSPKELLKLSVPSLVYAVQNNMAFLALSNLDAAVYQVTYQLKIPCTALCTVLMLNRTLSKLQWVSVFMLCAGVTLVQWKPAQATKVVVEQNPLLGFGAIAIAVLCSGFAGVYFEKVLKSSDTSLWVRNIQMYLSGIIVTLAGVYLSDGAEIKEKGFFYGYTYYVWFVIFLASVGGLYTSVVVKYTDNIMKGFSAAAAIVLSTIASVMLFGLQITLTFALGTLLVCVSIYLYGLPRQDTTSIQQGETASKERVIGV
Chain of UniProt O94901 (O94901 whole entry, looked up): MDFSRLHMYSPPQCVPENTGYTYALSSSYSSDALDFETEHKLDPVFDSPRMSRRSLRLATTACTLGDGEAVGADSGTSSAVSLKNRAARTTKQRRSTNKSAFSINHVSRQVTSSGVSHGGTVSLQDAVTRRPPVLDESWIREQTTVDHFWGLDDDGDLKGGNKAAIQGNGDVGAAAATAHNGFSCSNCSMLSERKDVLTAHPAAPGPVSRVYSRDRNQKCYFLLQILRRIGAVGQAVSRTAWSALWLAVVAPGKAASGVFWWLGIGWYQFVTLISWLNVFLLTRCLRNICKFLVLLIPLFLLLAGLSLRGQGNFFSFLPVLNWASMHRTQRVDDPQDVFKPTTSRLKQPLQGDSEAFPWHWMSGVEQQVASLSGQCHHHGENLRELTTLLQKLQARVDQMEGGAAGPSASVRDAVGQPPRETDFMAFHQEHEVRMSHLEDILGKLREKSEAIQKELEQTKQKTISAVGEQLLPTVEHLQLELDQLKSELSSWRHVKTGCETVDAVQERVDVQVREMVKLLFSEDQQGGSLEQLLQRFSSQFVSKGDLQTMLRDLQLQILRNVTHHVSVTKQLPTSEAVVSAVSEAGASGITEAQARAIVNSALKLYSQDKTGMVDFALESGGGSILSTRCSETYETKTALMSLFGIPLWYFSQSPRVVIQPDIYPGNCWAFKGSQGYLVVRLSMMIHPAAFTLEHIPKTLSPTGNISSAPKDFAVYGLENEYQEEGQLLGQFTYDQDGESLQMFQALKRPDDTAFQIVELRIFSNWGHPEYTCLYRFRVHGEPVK
Chain of UniProt O15400 (O15400 whole entry, looked up): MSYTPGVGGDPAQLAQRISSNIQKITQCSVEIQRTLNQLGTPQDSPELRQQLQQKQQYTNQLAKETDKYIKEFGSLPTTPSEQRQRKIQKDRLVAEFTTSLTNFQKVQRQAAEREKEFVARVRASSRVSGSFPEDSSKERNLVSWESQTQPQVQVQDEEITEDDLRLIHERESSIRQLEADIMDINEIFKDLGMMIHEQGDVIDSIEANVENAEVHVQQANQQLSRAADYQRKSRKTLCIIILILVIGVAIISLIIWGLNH
Chain of UniProt O43615 (O43615 whole entry, looked up): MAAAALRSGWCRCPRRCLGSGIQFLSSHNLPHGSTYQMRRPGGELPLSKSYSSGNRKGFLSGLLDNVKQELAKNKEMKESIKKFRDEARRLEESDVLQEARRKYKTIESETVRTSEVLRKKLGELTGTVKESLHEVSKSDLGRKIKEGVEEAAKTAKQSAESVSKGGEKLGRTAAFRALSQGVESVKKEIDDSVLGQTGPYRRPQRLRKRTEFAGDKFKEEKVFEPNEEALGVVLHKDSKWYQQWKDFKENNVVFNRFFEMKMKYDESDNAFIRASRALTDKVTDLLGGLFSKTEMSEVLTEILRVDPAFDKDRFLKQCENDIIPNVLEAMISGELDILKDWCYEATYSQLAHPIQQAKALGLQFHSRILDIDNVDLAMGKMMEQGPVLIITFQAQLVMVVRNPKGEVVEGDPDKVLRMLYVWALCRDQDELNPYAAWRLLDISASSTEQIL
Chain of UniProt Q9Y5X3 (Q9Y5X3 whole entry, looked up): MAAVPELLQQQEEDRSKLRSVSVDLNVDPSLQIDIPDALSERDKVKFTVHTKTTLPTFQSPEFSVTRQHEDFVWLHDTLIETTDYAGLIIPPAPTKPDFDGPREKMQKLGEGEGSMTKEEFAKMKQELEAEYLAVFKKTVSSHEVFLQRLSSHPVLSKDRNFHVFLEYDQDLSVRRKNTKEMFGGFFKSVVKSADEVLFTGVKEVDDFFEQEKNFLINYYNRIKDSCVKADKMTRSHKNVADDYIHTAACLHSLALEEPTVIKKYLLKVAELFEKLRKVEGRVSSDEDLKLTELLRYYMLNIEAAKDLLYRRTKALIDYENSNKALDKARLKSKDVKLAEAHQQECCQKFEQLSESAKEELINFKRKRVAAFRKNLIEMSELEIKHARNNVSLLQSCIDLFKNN
Chain of UniProt Q13428 (Q13428 whole entry, looked up): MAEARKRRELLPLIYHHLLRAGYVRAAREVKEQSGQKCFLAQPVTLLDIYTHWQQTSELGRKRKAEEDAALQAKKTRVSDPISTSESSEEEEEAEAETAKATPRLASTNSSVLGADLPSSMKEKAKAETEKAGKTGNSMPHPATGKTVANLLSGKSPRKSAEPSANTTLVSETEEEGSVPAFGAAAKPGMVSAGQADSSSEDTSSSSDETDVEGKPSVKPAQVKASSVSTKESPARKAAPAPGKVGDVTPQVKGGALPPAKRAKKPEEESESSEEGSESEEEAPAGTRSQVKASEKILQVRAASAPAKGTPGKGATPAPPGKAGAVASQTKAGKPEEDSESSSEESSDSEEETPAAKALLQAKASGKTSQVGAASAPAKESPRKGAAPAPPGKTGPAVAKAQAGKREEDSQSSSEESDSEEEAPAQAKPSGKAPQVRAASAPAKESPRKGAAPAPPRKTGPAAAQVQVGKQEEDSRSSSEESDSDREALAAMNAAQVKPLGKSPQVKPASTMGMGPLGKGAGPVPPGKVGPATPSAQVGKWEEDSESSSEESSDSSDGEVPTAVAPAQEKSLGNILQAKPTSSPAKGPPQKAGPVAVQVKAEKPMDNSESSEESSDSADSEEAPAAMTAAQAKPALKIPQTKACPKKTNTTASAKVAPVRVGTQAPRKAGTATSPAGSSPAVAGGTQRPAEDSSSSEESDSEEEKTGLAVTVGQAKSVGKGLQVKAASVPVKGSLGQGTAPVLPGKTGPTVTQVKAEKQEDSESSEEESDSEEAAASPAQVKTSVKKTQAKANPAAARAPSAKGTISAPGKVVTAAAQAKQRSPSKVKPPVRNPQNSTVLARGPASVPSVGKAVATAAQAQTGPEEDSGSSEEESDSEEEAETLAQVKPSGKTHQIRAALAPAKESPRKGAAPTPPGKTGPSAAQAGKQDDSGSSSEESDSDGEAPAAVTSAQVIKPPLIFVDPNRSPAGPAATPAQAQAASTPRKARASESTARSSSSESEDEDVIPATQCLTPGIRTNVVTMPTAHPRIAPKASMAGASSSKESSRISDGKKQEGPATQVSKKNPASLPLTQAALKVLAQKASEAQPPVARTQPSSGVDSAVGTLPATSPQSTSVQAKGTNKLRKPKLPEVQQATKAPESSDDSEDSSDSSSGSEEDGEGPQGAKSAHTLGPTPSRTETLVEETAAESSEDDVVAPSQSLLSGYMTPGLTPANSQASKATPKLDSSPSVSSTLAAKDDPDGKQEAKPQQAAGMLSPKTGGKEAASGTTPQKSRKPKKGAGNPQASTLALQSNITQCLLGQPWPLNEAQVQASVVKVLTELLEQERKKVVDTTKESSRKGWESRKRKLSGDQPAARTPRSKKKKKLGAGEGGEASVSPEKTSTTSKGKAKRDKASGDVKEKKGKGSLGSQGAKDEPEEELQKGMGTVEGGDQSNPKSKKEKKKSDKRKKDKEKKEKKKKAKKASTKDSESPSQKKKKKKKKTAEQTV
Chain of UniProt Q13596 (Q13596 whole entry, looked up): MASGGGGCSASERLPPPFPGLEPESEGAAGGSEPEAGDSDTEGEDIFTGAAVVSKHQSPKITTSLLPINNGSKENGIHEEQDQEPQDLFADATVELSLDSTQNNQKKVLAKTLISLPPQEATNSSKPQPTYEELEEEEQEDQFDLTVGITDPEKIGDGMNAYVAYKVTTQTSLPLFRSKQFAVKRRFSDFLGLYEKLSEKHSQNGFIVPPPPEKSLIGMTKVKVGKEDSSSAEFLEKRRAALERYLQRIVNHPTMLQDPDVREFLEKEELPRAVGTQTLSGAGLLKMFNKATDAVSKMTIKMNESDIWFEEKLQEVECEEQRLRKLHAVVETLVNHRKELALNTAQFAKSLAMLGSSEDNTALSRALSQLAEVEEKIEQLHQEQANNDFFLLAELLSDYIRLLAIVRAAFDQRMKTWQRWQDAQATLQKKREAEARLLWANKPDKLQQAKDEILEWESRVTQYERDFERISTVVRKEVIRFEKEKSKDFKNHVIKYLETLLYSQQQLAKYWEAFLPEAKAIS
Chain of UniProt O95772 (O95772 whole entry, looked up): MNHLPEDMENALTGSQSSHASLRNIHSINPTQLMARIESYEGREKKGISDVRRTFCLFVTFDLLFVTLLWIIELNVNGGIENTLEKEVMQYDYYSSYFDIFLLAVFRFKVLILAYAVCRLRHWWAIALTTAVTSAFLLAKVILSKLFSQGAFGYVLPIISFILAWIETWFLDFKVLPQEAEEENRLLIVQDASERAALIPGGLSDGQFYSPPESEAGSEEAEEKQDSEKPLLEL
Chain of UniProt P36897 (P36897 whole entry, looked up): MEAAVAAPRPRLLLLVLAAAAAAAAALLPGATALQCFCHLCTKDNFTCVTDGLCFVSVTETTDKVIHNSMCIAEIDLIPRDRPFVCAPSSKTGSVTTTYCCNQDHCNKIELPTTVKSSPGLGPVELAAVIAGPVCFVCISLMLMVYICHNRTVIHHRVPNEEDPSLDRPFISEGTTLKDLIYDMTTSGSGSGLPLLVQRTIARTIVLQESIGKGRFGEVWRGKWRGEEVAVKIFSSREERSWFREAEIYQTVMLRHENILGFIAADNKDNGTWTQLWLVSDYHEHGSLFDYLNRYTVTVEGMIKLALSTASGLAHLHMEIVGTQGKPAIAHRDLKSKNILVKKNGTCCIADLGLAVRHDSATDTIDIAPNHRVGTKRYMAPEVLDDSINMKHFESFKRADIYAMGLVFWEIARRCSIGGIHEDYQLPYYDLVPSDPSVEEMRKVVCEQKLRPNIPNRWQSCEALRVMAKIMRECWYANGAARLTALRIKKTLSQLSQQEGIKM

log2 fold change, inactive:
TFR2 (UniProt Q9UP52) 0.052, TGFBR1 isoform 2 (UniProt P36897) -0.018, STK11IP (UniProt Q8N1F8) 0.036, SRSF7 (UniProt Q16629) 0.197, TAOK2 (UniProt Q9UL54) -0.038, SYK (UniProt P43405) 0.015, TCOF1 isoform 3 (UniProt Q13428) 0.399, SRI (UniProt P30626) 0.019, STK38L (UniProt Q9Y2H1) 0.083, SLC35A1 (UniProt P78382) -0.142, TIMM44 (UniProt O43615) -0.036, SLC25A38 (UniProt Q96DW6) -0.02, SNX1 (UniProt Q13596) -0.002, SLC27A4 (UniProt Q6P1M0) -0.027, SNUPN (UniProt O95149) 0.064, STARD9 (UniProt Q9P2P6) -0.059, TLK2 isoform 2 (UniProt Q86UE8) 0.03, STAT3 (UniProt P40763) 0.026, SLC25A39 (UniProt Q9BZJ4) -0.045, SNX5 (UniProt Q9Y5X3) -0.002, TELO2 (UniProt Q9Y4R8) 0.044, STARD3NL (UniProt O95772) -0.088, TJP1 (UniProt Q07157) 0.009, SUN1 isoform 9 (UniProt O94901) -0.064, SMAP2 (UniProt Q8WU79) 0.019, SNX3 (UniProt O60493) 0.084, SMDT1 (UniProt Q9H4I9) 0.01, SLC35F6 (UniProt Q8N357) -0.011, SRCAP (UniProt Q6ZRS2) 0.029, SLC35B1 isoform 2 (UniProt P78383) -0.154, STX7 (UniProt O15400) 0.02, SLC30A10 (UniProt Q6XR72) 0.01, SUN2 (UniProt Q9UH99) 0, TM7SF3 (UniProt Q9NS93) -0.081, SP2 (UniProt Q02086) 0.07
